Laboratory results: PubChem BioAssay
Values without a mark were called inactive. The source made the active and inactive calls.

Experiment: PSAC antagonists in infected red cells, primary screen, cell-based, P. falciparum Indochina, OD700, 1 h (AID 1154)
Details: P. falciparum Indochina infected RBC osmotic lysis, higher = more signal, called active from +8 up or from −8 down

Structure (SMILES) | z-score
COc1ccc(C(=O)Nc2cccc(CN3C(=O)[C@@]4(O[C@@H](CC(=O)N(CCO)Cc5ccccc5)[C@H]([Si](C)(C)c5ccc(OC)cc5)[C@H]4C)c4ccccc43)c2)cc1 | 12.3 (active)
C=CCC(OC(C)=O)[C@@H]1[C@@H](N(Cc2ccc(-c3cccc(C(F)(F)F)c3)o2)C(=O)Cc2ccc(OC)cc2)c2cc(OCCCO)ccc2N1C(=O)Cc1ccc2ccccc2c1 (stereo not given in full) | 0.572
CO[C@H]1O[C@H](CO)[C@@H](OC(=O)c2ccc(Br)cc2)[C@@H]2OC(=O)[C@H](Cc3ccccc3)C/C=C/C[C@@H](Cc3ccccc3)C(=O)O[C@@H]12 | 2.36
O=C(CS)NCCCCCCNC(=O)[C@@H]1C[C@@H]2C(=O)NCC(=O)N2[C@@H]1c1ccc(O)cc1 | 2.54
COCCOC(=O)N1C(=O)[C@@]2(c3cc(C#CCNC(N)=O)ccc31)[C@H](c1ccc(OCCO)cc1)N1[C@H](c3ccccc3)[C@H](c3ccccc3)OC(=O)[C@H]1[C@@H]2C(=O)NC[C@H](O)c1ccccc1 | 1.65
CC(C)C[C@@H]1NC(=O)CNC(=O)[C@@]23C(=O)N[C@@H](Cc4ccccc4)C2[C@H](C)[C@@]2(C)O[C@H]2C3/C=C/C/C=C\CNC1=O (stereo not given in full) | 0.349
COCCOC(=O)N1C(=O)[C@@]2(c3cc(C#CC4(O)CCCCCC4)ccc31)[C@H](c1ccc(OCCO)cc1)N1[C@H](c3ccccc3)[C@H](c3ccccc3)OC(=O)[C@H]1[C@@H]2C(=O)Nc1nc2ccccc2s1 | 2.53
COCCOC(=O)N1C(=O)[C@@]2(c3cc(C#CCC(C(=O)OC)C(=O)OC)ccc31)[C@H](C(=O)NC[C@H](O)c1ccccc1)[C@H]1C(=O)O[C@H](c3ccccc3)[C@H](c3ccccc3)N1[C@@H]2c1ccc(O)cc1 | 2.35
C=C(C(=O)CC[C@H](OC(=O)c1ccccc1-c1ccccc1C(=O)O)c1ccccc1OCCO)C(C)C | 6.14
C=C(C)[C@@H]1CC=C(C(O)C2C=CC3C(=O)N(c4ccccc4)C(=O)C3N2Nc2ccc(C#N)cc2)CC1 (stereo not given in full) | 9.15 (active)

Experiment: PSAC antagonists in infected red cells, primary screen, cell-based, P. falciparum Indochina, OD700, 2 h (AID 1155);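 note: lysis reports solute entry through the parasite surface anion channel PSAC; channel blockers reduce lysis of infected cells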
Details: P. falciparum Indochina infected erythrocytes, osmotic lysis OD700; higher = more signal, called active from +8 up or from −8 down

Structure (SMILES) | z-score
COC(=O)C(CC#Cc1ccc2c(c1)[C@]1(C(=O)N2)[C@H](c2ccc(O)cc2)N2[C@H](c3ccccc3)[C@H](c3ccccc3)OC(=O)[C@H]2[C@@H]1C(=O)N1CCCCCCC1)C(=O)OC | -1.11
CC(C)=CCCC(C)=CC(O)C1C=CC2C(=O)N(c3ccccc3)C(=O)C2N1Nc1ccccc1F (stereo not given) | -0.389
CN(C)CCCCNC(=O)[C@H]1C[C@H]2C(=O)N[C@@H](CCCC[N+](C)(C)C)C(=O)N2[C@H]1c1ccc(O)cc1 | -0.539
CN(C)CCCNC(=O)[C@@H]1c2ccccc2C(=O)N(C2CCCCC2)[C@H]1c1ccc(CO)cc1 | -0.541
CC(C)CNC(=O)[C@@H]1c2ccccc2C(=O)N(C2CCCCC2)[C@H]1c1ccc(CO)cc1 | 0.387
O=C1C2C=CC(C(O)c3ccco3)N(Nc3ccccc3)C2C(=O)N1c1ccccc1 (stereo not given) | -0.0044
COc1ccc([Si](C)(C)[C@@H]2[C@@H](CCn3cc([C@H](O)c4ccccc4)nn3)O[C@]3(C(=O)N(c4ccccc4)c4ccccc43)[C@H]2C)cc1 | -1.51
CCCNC(=O)[C@@]1(Sc2ccc(C)cc2)CC(=O)N(C2CCCCC2)[C@@H]1c1ccc(CO)cc1I | 0.465
COC(=O)C(CC#Cc1ccc2c(c1)[C@]1(C(=O)N2)[C@H](C(=O)Nc2nc3ccccc3s2)[C@H]2C(=O)O[C@H](c3ccccc3)[C@H](c3ccccc3)N2[C@@H]1c1ccc(OCCO)cc1)C(=O)OC | 0.782
CC(=O)NCCCC[C@@H]1NC(=O)[C@@H]2C[C@H](C(=O)NCCCCCCN)[C@H](c3cccc(OCCO)c3)N2C1=O | 0.503
COc1ccc([Si](C)(C)[C@H]2[C@H](CCO)O[C@@]3(C(=O)N(Cc4ccc(N5C(=O)c6ccccc6Oc6ccccc65)cc4)c4ccccc43)[C@@H]2C)cc1 | 2.83
CCCCC=C[C@@H](NC(=O)c1ccccc1)c1ccccc1 | 0.279
COCCOC(=O)N1C(=O)[C@@]2(c3cc(C#CC4=CCCCC4)ccc31)[C@H](C(=O)N1CCCCCCC1)[C@H]1C(=O)O[C@H](c3ccccc3)[C@H](c3ccccc3)N1[C@@H]2c1ccc(OCCO)cc1 | 1.19
COCCOC(=O)N1C(=O)[C@@]2(c3cc(C#CCNC(N)=O)ccc31)[C@H](c1ccc(O)cc1)N1[C@H](c3ccccc3)[C@H](c3ccccc3)OC(=O)[C@H]1[C@@H]2C(=O)N1CCN(c2ncccn2)CC1 | 1.32
COCCOC(=O)N1C(=O)[C@@]2(c3cc(C#CCCO)ccc31)[C@H](c1ccccc1OCCO)N1[C@H](c3ccccc3)[C@H](c3ccccc3)OC(=O)[C@H]1[C@@H]2C(=O)N1CCCCCCC1 | 0.0348
CC(=O)N1CC(C(O)C2C=CC3C(=O)NC(=O)C3N2Nc2ccc(Cl)cc2Cl)c2ccccc21 (stereo not given) | 1.36
COc1cc2c(cc1OC)CN(C(=O)[C@@H]1[C@H]3C(=O)O[C@H](c4ccccc4)[C@H](c4ccccc4)N3[C@H](c3ccc(O)cc3)[C@@]13C(=O)Nc1ccc(C#CCCO)cc13)CC2 | 0.448
NCCCCCNC(=O)[C@H]1C[C@H]2C(=O)N[C@@H](Cc3ccccc3)C(=O)N2[C@H]1c1ccc(O)cc1 | 0.288

Structure (SMILES) | z-score
CC(C)OC(=O)CC(=O)CC(O)c1ccc([N+](=O)[O-])cc1 (stereo not given) | 0.586
CCCNC(=O)[C@@]1(C)c2ccccc2C(=O)N(Cc2ccccc2)[C@H]1c1ccc(CO)cc1 | 0.505
COC(=O)[C@@]1(Cc2ccc(OC)cc2)[C@H]2c3cc(C(=O)N4CCCC4)n(Cc4cc(C)n(C)n4)c3C[C@H]2CN1C(=O)c1ccccc1 | 0.279
C=CCC(OC(C)=O)[C@@H]1[C@@H](N(Cc2ccc(-c3cccc(C(F)(F)F)c3)o2)C(=O)c2ccc(C)cc2)c2cc(OCCCO)ccc2N1C(=O)Cc1ccc(OC)cc1 (stereo not given in full) | 0.0001
CC(=O)n1cc(C(O)C2C=CC3C(=O)N(c4ccccc4)C(=O)C3N2Nc2ccc(C(C)C)cc2)c2ccccc21 (stereo not given) | 0.959
C=CCC(OC(C)=O)[C@@H]1[C@@H](N(Cc2ccc(-c3ccccc3)cc2)C(=O)c2ccc(C)cc2)c2cc(OCCCO)ccc2N1C(=O)Cc1ccc2ccccc2c1 (stereo not given in full) | -0.66
COc1cc(C(O)C2C=CC3C(=O)N(Cc4ccccc4)C(=O)C3N2n2cnnc2)cc(OC)c1OC (stereo not given) | -0.129
COc1ccc(C(=O)Nc2cccc(CN3C(=O)[C@@]4(O[C@@H](CC(=O)N(CCO)Cc5ccccc5)[C@H]([Si](C)(C)c5ccc(OC)cc5)[C@H]4C)c4ccccc43)c2)cc1 | 0.833
C=CCC(OC(C)=O)[C@@H]1[C@@H](N(Cc2ccc(-c3cccc(C(F)(F)F)c3)o2)C(=O)Cc2ccc(OC)cc2)c2cc(OCCCO)ccc2N1C(=O)Cc1ccc2ccccc2c1 (stereo not given in full) | 0.214
CO[C@H]1O[C@H](CO)[C@@H](OC(=O)c2ccc(Br)cc2)[C@@H]2OC(=O)[C@H](Cc3ccccc3)C/C=C/C[C@@H](Cc3ccccc3)C(=O)O[C@@H]12 | -0.765
O=C(CS)NCCCCCCNC(=O)[C@@H]1C[C@@H]2C(=O)NCC(=O)N2[C@@H]1c1ccc(O)cc1 | -0.164
COCCOC(=O)N1C(=O)[C@@]2(c3cc(C#CCNC(N)=O)ccc31)[C@H](c1ccc(OCCO)cc1)N1[C@H](c3ccccc3)[C@H](c3ccccc3)OC(=O)[C@H]1[C@@H]2C(=O)NC[C@H](O)c1ccccc1 | 1.1
CC(C)C[C@@H]1NC(=O)CNC(=O)[C@@]23C(=O)N[C@@H](Cc4ccccc4)C2[C@H](C)[C@@]2(C)O[C@H]2C3/C=C/C/C=C\CNC1=O (stereo not given in full) | -0.262
COCCOC(=O)N1C(=O)[C@@]2(c3cc(C#CC4(O)CCCCCC4)ccc31)[C@H](c1ccc(OCCO)cc1)N1[C@H](c3ccccc3)[C@H](c3ccccc3)OC(=O)[C@H]1[C@@H]2C(=O)Nc1nc2ccccc2s1 | 2.08
COCCOC(=O)N1C(=O)[C@@]2(c3cc(C#CCC(C(=O)OC)C(=O)OC)ccc31)[C@H](C(=O)NC[C@H](O)c1ccccc1)[C@H]1C(=O)O[C@H](c3ccccc3)[C@H](c3ccccc3)N1[C@@H]2c1ccc(O)cc1 | -0.27
C=C(C(=O)CC[C@H](OC(=O)c1ccccc1-c1ccccc1C(=O)O)c1ccccc1OCCO)C(C)C | 1.12
C=C(C)[C@@H]1CC=C(C(O)C2C=CC3C(=O)N(c4ccccc4)C(=O)C3N2Nc2ccc(C#N)cc2)CC1 (stereo not given in full) | 3.26
